From PubChem
RAM inhibit: inhibitors of the yeast RAM network, primary screen, dse1pr::URA3 reporter, 5-FOA selection. S. cerevisiae dse1pr::URA3 reporter, 5-FOA growth OD615, 2 d; analog-sensitive cbk1-as2 kinase mutant strain. inhibition, % at 50 µM. actives 1.8% (n = 190,000). AID 868, 2007;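 active = inhibition above a set limit, 3 SD over mean compound inhibition, cut at about 8.4% in these data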;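 also: inhibition rescues growth on 5-FOA so higher OD means more RAM inhibition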
CHOP inh: inhibitors of CHOP promoter induction, primary screen, cell-based, unfolded protein response, luciferase reporter; CHO-K1 CHOP-promoter luciferase, tunicamycin-induced, 15-18 h; inhibition, % at 10 µM; actives 3.8% (n = 220,000); AID 2732, 2010;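 active = compounds that reduced the stress-induced luciferase reporter signal by more than about 70% of percent inhibition, limit read from the data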
WT yeast gro inh: growth inhibition of WT strain, primary screen, mitochondrial fusion inhibitor project, WT and mutant strains, chemical genetic. mitochondrial fusion phenotypic screen. inhibition, % at 10 µM. actives 2.1% (n = 190,000); in the data active = inhibition above about 58%; tested in S. cerevisiae
L major viab: Leishmania major promastigote growth inhibition, primary screen. inhibition, % at 10 µM. actives 9% (n = 200,000). Leishmania major promastigotes, resazurin fluorescence viability; in the data active = inhibition above about 50%;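 also: promastigotes grown with compound for 44 hours at 28 °C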
Numbers stand for hits; i = inactive; nt = no result given; ! = a repeat was not active. An excerpt weighted towards active compounds, which were near 13% of everything screened.

SMILES	RAM inhibit	CHOP inh	WT yeast gro inh	L major viab
CNc1ccc(/C=C/C(=O)c2cccc3ccccc23)cc1[N+](=O)[O-]	i	i	i	99
O=C(CN1C(=O)C2C3CCC(C3)C2C1=O)N1CCN(Cc2ccccc2)CC1 (stereo not given)	i	i	i	i
Cc1ccc(NC(=S)Nc2ccc(OC(F)F)c(Cl)c2)cc1F	i	i	85	i
Cc1ccccc1C(=O)NC1CCN(Cc2nnnn2CCc2ccccc2)CC1	i	i	i	i
Fc1cccc(CN2CCN3CCCC3C2C2CCCCC2)c1 (stereo not given)	i	i	i	89.3
N#Cc1cc(C(=O)Cc2ccccc2)c[nH]1	i	i	i	i
COC(=O)CSc1nc2cc3c(cc2cc1C)OCO3	i	i	70.2	i
Cn1c(N2CCOCC2)c(/C=N/OC(=O)c2cccnc2Cl)c2ccccc21	i	i	i	100
O=C(CSc1nnc(-c2ccccc2)o1)Oc1ccc(Br)cc1	i	81	i	i
Nc1nc[nH]c(=O)c1N=Cc1ccccc1	nt	i	nt	nt
O=C(NC1CCCCC1)C(c1cccs1)N(C(=O)c1ccccn1)c1ccccc1 (stereo not given)	9.5	i	i	i
O=C(CN1CCCN(Cc2ccc(F)cc2Cl)C1=O)NC1CCCC1	i	i	i	i
O=C(COc1ccc(Cl)cc1)NCc1ccncc1	i	i	i	i
Cc1ccc(C(=O)N2CCC3(CC2)Oc2ccc(F)cc2C(=O)C32CC(c3ccccc3)=NO2)s1 (stereo not given)	nt	i	nt	nt
O=S(=O)(NC1CCCCC1Nc1ccc(Cl)cc1)c1ccccc1 (stereo not given)	i	i	i	91.4
COc1cc(/C=C/C(=O)Nc2ccc(N3CCCCC3)c(S(=O)(=O)Nc3ccccc3Cl)c2)cc(OC)c1OC	i	i	i	53
CCCSc1nc2c(cnn2-c2ccccc2)c(=O)[nH]1	i	80	i	i
CC1(C)Cc2c(C#N)c(N3CCOCC3)nc(Cc3ccccc3)c2CO1	11	i	i	i
C=CCNC(=S)NNC(=O)c1ccc(=O)n(Cc2ccc(Cl)cc2Cl)c1	i	i	i	i
COc1cc(C2C(C#N)=C(N)N(Nc3ccccc3)C3=C2C(=O)CC(C)(C)C3)ccc1OCc1cccc(F)c1 (stereo not given)	i	i	i	56
COc1ccccc1C(=O)NCC(=O)N/N=C/c1cc(Br)ccc1OCc1ccccc1	i	i	i	i
Cn1cc(/C=N/n2cnc3scc(-c4ccc(Cl)cc4)c3c2=O)c2ccccc21	i	nt	i	59
CC(C)c1nc2ccc(NC(=O)C34CC5CC(CC(C5)C3)C4)cc2[nH]1	i	i	i	i
COc1ccc(/C=N/OCC(=O)NCC(C)C)c(OC)c1	i	i	i	i
CN(C)c1ccc(-c2cc([C@H]3[C@@H]4C=CCC[C@@]4(C)C(=O)N3Cc3ccccc3)ccc2F)cc1	nt	i	nt	nt
SMILES	RAM inhibit	CHOP inh	WT yeast gro inh	L major viab
CC(=O)Nc1nc2ccccc2n1CCOc1ccccc1Cl	i	i	i	99
CCCSc1nc(N2CCOCC2)c2c(c1C#N)CC(C)(C)SC2	i	78.4	i	i
O=C(NCc1ccccc1Cl)c1ccccc1Oc1ccccc1	i	i	i	i
O=C(/C=C/c1ccc(O)c(O)c1)O[C@H](Cc1ccc(O)c(O)c1)C(=O)O	nt	i	nt	nt
Cc1ccc(-c2ccc(/C=N/n3cnnc3)o2)cc1	nt	i	nt	nt
S=C(c1ccc2c(c1)OCO2)N1CCOCC1	nt	i	nt	nt
COC(=O)NC(=C(Cl)Cl)S(=O)(=O)c1ccccc1	i	i	i	97
CCOc1ccc(C(=O)NC(=S)N(Cc2ccccc2)Cc2ccccc2)cc1	8.6	i	i	56.8
Cc1ccccc1N(CC(=O)Nc1ccccc1C(=O)NCc1ccco1)S(=O)(=O)c1ccccc1	i	i	i	i
COc1ccc(Cc2noc(-c3ccc([N+](=O)[O-])cc3)n2)cc1OC	nt	i	nt	nt
CCC(C)C(=O)Nc1nc(C)c(-c2csc(Nc3ccccc3OC)n2)s1 (stereo not given)	i	i	i	99
COc1ccc(-c2nc3ccccn3c2CN2CCN(c3ccccc3F)CC2)cc1	i	i	82	85
O=C1c2ccccc2C(=O)N1CCCON1C(=O)c2ccccc2C1=O	i	i	i	50.3
NS(=O)(=O)c1cc2c(cc1Cl)NC(Cc1ccccc1)NS2(=O)=O (stereo not given)	nt	i	nt	nt
O=C(NNC1=NCCC1)C1CC1	i	i	i	i
Cc1cc(Nc2ccccc2)c2c([N+](=O)[O-])cc(C)c(C)c2n1	i	i	76.2	i
COc1cc(CO)ccc1Oc1nc2ccccc2n2cnnc12	nt	i	nt	nt
Cc1ccc(S(=O)(=O)N(CC(=O)Nc2ccccc2C(=O)O)c2ccccc2C)cc1	8.7	i	i	i
COc1ccc(OC)c(N/C(=N/C(=S)Nc2ccccc2)Nc2nc(C)cc(C)n2)c1	nt	i	nt	nt
CN1CCN(CCOC2Cc3ccccc3Sc3ccc(Cl)cc32)CC1 (stereo not given)	i	i	i	66
Oc1ccc(C=Nc2ccc3ncccc3c2)c(O)c1	i	i	i	93.3
O=C(NCCCO)c1cc([N+](=O)[O-])cc2c1C=Cc1ccccc1O2	i	i	i	97
CCN(CC)S(=O)(=O)c1ccc(N2CCCC2)c(NS(=O)(=O)c2ccc([N+](=O)[O-])cc2)c1	i	i	i	i
CCOC(=O)c1sc(SC)c2c1CCCC2=O	nt	i	nt	nt
O=C(NCc1ccco1)C1CCN(C(=O)c2cc3sccc3n2Cc2ccc(Cl)cc2)CC1	i	i	61	65
SMILES	RAM inhibit	CHOP inh	WT yeast gro inh	L major viab
Cc1cc(N2CCCN(C)CC2)nc2cc(Cl)ccc12	i	i	i	80
Cc1cc(OCCCn2ccnc2)cc(C)c1Cl	i	i	66.2	89.2
Nc1cc([N+](=O)[O-])ccc1O	i	i	i	98
Cc1ccc(S(=O)(=O)N2CCN(C(=O)CN3CCc4ccccc4C3)CC2)cc1	i	i	i	88
Cc1ccc(C)c(C(=O)COC(=O)c2cc(Cl)nc3ccccc23)c1	9.6	i	i	i
COC(=O)/C(=C/c1ccco1)NC(=O)c1ccccc1	i	i	i	i
CSc1cc(/C=N/O)c(SC)s1	i	i	i	i
Cc1ccc(-c2nc(CSCC(=O)N3CCN(c4ccccn4)CC3)c(C)o2)cc1	i	78	i	i
C(#Cc1ccccc1)C[N+]1(CC#Cc2ccccc2)CCCCC1	i	i	i	100
Nc1nc(Nc2cccc(Cl)c2)nc(NCc2ccco2)c1[N+](=O)[O-]	nt	i	nt	nt
CCN(CC)S(=O)(=O)c1ccc(N2CCCC2)c(NS(=O)(=O)c2ccc(F)cc2)c1	9.8	i	i	60
CC1CCN(Cc2ccc(NC(=O)C3CCN(c4nnc(-n5cccc5)s4)CC3)cc2)CC1	i	i	i	92
CCCC(=O)Nc1ccc(S(=O)(=O)N2CCOCC2)cc1	i	i	i	i
COCCn1c(=S)[nH]c2cc(C(=O)N3CCc4ccccc43)ccc2c1=O	i	i	76.5	i
CCc1ccc(C2C(C#N)=C(N)C(C#N)(C#N)C3=CCC(C(C)(C)C)CC32)cc1 (stereo not given)	i	i	i	96.0
